For some assays here: Results with a measured potency or affinity are listed apart.
Key:
Set-up in all cases: scale not given: direction of the effect not stated beside the values
[1] = target: Protein translocase subunit SecA (Escherichia coli (strain K12)) (UniProt P10408); assay: Assay to Identify E. coli SecA ATPase Inhibitors; format: functional; conditions: 30 µM
[2] = target: T1, Ubiquitin-activating enzyme e1, putative (Leishmania donovani (strain BPK282A1)) (UniProt E9BSI1); assay: Leishmania donovani Ubiquitin Activating Enzyme (LdE1); format: functional; conditions: 30 µM
T1 sequence (whole entry): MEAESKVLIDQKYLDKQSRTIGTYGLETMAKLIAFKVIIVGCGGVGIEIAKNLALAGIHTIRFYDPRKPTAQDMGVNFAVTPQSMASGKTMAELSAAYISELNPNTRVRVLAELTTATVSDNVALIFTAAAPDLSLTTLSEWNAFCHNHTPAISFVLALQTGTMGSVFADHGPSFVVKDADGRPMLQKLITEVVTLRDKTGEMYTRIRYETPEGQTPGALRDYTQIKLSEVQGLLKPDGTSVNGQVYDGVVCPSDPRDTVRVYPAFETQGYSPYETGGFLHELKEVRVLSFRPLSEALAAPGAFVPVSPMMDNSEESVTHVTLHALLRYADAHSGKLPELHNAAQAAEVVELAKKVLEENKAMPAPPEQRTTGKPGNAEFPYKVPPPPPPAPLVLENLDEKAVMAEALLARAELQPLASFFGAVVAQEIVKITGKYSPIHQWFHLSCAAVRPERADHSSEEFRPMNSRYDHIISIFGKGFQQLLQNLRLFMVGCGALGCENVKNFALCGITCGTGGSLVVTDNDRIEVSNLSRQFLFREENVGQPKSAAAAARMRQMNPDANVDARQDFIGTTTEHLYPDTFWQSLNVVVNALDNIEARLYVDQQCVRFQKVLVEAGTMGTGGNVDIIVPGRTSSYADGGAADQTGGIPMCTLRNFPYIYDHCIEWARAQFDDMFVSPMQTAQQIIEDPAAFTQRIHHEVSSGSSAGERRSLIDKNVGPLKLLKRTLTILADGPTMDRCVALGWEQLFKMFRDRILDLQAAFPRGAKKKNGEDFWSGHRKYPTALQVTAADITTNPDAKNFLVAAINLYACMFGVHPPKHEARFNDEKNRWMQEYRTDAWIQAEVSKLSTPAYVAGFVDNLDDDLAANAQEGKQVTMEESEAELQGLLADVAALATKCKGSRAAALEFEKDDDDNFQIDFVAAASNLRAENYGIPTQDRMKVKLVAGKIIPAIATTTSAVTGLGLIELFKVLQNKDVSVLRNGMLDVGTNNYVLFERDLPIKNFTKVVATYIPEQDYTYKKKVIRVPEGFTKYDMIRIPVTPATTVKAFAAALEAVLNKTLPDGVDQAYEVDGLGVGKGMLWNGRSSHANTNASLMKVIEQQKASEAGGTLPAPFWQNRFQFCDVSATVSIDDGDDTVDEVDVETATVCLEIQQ

[3] = target: AMP-activated protein kinase, AMPK (Homo sapiens) (UniProt P54646+O43741+P54619+Q9UGJ0+Q9Y478+Q13131+Q9UGI9); assay: AMP-dependent Kinase enzyme assay. An in vitro enzyme assay that detects ADP turnover that is directly proportional to AMPK activity. This uses naive AMPK that is activated during the assay with MK-8722; format: functional; conditions: 30 µM
[4] = target: Sialic acid-binding Ig-like lectin 9 (Homo sapiens) (UniProt Q9Y336); assay: Hs-Siglec9 ALPHAscreen SOP 20170721; conditions: 10 µM
Trypanosoma cruzi = assay: Trypanosoma cruzi phosphomannomutase and mannose-1-phosphate guanylyltransferase assay; format: functional; conditions: 10 µM
[5] = target: T2, Arginase-2, mitochondrial (Homo sapiens) (UniProt P78540); assay: in vitro enzyme assay to detect the production of urea directly proportional to the activity of Arginase II; format: functional; conditions: 33.3 µM; further: in the data most compounds retested in dose-response had high values
T2 sequence (whole entry): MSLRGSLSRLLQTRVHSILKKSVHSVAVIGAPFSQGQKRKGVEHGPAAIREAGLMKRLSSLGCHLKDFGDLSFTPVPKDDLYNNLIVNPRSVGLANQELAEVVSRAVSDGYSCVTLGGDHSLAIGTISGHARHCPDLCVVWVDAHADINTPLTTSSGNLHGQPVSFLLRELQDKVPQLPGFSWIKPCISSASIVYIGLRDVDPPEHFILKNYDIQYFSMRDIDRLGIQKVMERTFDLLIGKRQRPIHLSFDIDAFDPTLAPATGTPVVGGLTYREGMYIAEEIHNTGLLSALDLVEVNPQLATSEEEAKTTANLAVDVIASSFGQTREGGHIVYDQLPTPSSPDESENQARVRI

[6] = target: T3, Proteasome subunit beta (Trypanosoma cruzi) (UniProt O96673); assay: Trypanosoma cruzi proteasome chymotrypsin-like activity (TcProtChymo) assay.; further: in the data most compounds retested in dose-response had high values; format: functional; conditions: 9.37 µM
T3 sequence (whole entry): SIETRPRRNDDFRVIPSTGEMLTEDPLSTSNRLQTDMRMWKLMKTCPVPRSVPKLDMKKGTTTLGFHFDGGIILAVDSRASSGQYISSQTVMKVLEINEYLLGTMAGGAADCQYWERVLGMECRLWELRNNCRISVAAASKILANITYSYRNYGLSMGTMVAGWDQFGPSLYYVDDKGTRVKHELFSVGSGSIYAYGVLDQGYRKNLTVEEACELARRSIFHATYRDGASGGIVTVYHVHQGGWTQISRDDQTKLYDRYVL

Homo sapiens = organism: Homo sapiens; assay: To identify inhibition of the IFN signalling (Jak-Stat) pathway via expression of an eGFP reporter gene under the control of an IFN-stimulated response element (ISRE) containing MxA promoter.; format: functional; conditions: 30 µM
[7] = target: T4, Tyrosyl-tRNA synthetase, putative (Trypanosoma cruzi (strain CL Brener)) (UniProt Q4DSP6); assay: Trypanosoma cruzi tyrosyl tRNA synthetase (TcYRS) _High Tyrosine SOP; format: functional; conditions: 30 µM; further: in the data most compounds retested in dose-response had high values
T4 sequence (whole entry): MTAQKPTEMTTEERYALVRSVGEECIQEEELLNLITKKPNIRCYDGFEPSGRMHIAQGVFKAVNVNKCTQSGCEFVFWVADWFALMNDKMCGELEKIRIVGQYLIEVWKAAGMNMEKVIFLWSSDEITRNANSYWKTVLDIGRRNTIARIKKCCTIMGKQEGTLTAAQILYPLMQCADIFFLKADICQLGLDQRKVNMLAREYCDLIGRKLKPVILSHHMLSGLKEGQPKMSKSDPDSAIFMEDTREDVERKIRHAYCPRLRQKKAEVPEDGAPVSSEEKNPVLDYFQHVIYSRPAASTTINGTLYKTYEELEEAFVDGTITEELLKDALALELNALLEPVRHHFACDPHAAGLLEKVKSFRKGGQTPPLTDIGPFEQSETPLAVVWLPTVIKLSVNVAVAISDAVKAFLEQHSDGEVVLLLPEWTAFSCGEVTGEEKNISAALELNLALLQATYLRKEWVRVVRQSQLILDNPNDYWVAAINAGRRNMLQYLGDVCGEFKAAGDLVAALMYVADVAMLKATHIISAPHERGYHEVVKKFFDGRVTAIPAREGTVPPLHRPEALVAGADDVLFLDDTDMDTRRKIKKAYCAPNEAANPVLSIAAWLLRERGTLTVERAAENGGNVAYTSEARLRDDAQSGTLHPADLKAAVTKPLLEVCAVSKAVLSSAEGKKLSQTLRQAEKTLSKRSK

[8] = target: T4, Tyrosyl-tRNA synthetase, putative (Trypanosoma cruzi (strain CL Brener)); assay: Trypanosoma cruzi tyrosyl tRNA synthetase (TcYRS) SOP; format: functional; conditions: 30 µM
[9] = target: Chromo domain-containing protein 1 (Saccharomyces cerevisiae (strain ATCC 204508 / S288c) (Baker's yeast)) (UniProt P32657); assay: ScCHD-1 Enzyme Inhibition Assay; format: functional; conditions: 30 µM; further: in the data most compounds retested in dose-response had high values
Sequence of Chromo domain-containing protein 1 (Saccharomyces cerevisiae (strain ATCC 204508 / S288c) (Baker's yeast)) (P32657 whole entry, the tested form may be a part): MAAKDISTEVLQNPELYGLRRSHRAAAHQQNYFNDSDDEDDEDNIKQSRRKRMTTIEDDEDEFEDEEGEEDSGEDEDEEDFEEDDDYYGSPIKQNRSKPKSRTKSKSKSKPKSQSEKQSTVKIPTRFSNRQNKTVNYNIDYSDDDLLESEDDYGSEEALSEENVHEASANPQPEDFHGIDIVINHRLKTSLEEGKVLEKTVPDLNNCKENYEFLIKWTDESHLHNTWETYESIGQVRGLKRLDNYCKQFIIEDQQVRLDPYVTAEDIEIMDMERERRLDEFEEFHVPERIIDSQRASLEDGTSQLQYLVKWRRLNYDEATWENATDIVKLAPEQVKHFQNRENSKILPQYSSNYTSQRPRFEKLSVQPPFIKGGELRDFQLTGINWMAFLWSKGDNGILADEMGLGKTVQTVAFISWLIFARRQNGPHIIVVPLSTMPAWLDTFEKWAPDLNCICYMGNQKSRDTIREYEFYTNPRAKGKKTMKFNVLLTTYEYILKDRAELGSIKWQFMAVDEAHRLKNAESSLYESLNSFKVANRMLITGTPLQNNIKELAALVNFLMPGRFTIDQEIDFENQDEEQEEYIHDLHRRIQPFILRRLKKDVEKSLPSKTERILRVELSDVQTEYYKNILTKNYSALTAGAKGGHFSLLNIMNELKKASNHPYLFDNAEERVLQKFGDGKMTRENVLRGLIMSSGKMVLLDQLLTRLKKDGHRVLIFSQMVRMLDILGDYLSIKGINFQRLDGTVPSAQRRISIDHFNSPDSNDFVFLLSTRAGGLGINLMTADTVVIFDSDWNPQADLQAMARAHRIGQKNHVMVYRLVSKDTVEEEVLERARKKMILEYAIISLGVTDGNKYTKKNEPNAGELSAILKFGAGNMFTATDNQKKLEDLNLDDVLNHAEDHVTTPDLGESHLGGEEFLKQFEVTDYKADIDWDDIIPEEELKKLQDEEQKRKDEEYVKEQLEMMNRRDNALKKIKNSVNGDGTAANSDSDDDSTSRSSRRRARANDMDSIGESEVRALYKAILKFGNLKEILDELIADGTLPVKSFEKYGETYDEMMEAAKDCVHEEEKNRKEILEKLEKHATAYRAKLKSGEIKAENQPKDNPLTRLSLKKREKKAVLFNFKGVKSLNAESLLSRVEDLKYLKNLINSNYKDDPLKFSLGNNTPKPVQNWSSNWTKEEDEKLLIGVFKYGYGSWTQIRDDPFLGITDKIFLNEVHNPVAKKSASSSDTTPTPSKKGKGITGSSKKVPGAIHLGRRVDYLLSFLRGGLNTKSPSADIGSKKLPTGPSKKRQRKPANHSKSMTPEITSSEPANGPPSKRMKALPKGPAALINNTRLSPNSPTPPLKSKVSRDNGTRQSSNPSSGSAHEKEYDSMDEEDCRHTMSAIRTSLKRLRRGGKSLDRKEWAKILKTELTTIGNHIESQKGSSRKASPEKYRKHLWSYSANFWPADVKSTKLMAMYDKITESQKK

Sequence of Sialic acid-binding Ig-like lectin 9 (Homo sapiens) (Q9Y336 whole entry): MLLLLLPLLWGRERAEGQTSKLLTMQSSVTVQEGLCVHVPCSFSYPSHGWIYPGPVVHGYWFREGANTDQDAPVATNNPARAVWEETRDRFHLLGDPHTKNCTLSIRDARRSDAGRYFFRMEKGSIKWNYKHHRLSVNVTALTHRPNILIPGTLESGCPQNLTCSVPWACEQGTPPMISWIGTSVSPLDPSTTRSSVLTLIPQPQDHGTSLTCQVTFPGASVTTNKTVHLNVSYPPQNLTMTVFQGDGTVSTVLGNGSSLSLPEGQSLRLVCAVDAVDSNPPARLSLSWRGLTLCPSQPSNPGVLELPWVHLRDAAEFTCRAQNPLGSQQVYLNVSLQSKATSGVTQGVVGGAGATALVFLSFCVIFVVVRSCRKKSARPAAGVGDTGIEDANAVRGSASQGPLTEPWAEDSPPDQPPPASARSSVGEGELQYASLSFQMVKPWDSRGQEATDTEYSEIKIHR
Sequence of Protein translocase subunit SecA (Escherichia coli (strain K12)) (P10408 whole entry): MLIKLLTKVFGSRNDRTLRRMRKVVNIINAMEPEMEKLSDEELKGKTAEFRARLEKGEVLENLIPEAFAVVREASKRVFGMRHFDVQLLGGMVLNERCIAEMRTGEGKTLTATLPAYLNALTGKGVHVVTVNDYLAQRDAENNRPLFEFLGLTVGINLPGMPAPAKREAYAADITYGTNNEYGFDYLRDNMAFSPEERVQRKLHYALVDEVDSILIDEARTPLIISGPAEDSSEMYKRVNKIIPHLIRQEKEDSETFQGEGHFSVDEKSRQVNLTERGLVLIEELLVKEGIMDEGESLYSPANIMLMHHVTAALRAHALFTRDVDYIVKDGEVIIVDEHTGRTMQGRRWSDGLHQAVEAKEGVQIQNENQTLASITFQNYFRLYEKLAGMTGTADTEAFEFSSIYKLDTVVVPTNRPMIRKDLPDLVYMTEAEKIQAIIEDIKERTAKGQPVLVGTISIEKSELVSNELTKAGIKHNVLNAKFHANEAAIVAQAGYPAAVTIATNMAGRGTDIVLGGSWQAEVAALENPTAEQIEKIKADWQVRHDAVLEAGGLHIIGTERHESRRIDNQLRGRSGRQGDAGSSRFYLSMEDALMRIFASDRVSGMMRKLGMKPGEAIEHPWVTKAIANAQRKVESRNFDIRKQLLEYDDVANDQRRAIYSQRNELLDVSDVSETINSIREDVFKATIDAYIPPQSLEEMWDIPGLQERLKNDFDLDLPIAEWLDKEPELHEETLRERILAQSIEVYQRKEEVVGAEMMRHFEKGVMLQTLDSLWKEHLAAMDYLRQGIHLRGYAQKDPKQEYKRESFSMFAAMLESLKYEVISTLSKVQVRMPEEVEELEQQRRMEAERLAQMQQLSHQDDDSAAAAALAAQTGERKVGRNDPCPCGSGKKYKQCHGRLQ

Row | SMILES | Percent Effect [1] [%] | Percent Effect [2] [%] | Percent Effect [3] [%] | Percent Effect [4] [%] | Percent Effect (Trypanosoma cruzi) [%] | Percent Effect [5] [%] | Percent Effect [6] [%] | Percent Effect (Homo sapiens) [%] | Percent Effect [7] [%] | Percent Effect [8] [%] | Percent Effect [9] [%]
1 | Cc1cc(NC(=O)CN2CCN(c3nccs3)C(C)C2)n(C)n1 (configuration not stated) | -1.17 | -2.7 | -3.28 | 12 | 0.279 | 0.924 | 4.49 | -4.36 | 1.98 | 3.66 | 10.5
2 | Cn1cc(CN2C[C@@H]3COC[C@]3(COc3ccc(C#N)cn3)C2)cn1 | -0.614 | 5.48 | -2.34 | 6.07 | -1.98 | 1.2 | 11.4 | 13.4 | 8.33 | 11.1 | -0.913
3 | Cc1cccnc1NCCNC(=O)[C@H]1CNC[C@@H](C(=O)N2CCCC2)C1 | -3.94 | 2.74 | -3.43 | 8.93 | 2.38 | 0 | 10.5 | -27.6 | 5.21 | 13.6 | -4.52
4 | COc1cccc(N2CCN(CCC(=O)NC3CCCC3)CC2)c1 | -4.61 | 7.89 | 6.03 | 5.22 | -0.292 | -22.5 | 16.6 | 4.41 | 9.57 | 13 | -4.62
5 | Cc1ccc(CNC2CCCc3c2cnn3C)s1 (configuration not stated) | -5.39 | 13 | 5.11 | 1.58 | 6.95 | 0.21 | 17.1 | 9 | 9.52 | 21.2 | -7.9
6 | COc1c(C2CCCN2Cc2csc(C(C)C)n2)c(C)nn1C (configuration not stated) | -0.655 | 18.2 | -4.6 | -3.17 | -8.99 | 4.63 | 17.6 | 37.8 | 1.94 | 2.44 | -7.12
7 | COc1cccc(CNCCc2cc(F)cc3c2OCOC3)c1 | -2.14 | 1.39 | -14.2 | 27 | 6.51 | 3.53 | 8.42 | 1.36 | 0 | 5.13 | -4.8
8 | CC(=O)N1CCC(c2ccnc(Nc3cnccn3)n2)C1 (configuration not stated) | -0.594 | 13.3 | 12.9 | 1.15 | -4.72 | -4.43 | 5.73 | 5.13 | 4.25 | 16.7 | -5.82
9 | Cc1ccsc1-c1nnc(C2CCN(Cc3ccc(F)cc3)CC2)o1 | -4.79 | -9.46 | 14.3 | 4.24 | 7.31 | -4.87 | 10.8 | -11.7 | 3.23 | 3.9 | -15.5
10 | O=C(Cn1cc(C(=O)O)ccc1=O)NCc1ccc(F)c(Cl)c1 | -2.28 | 9.33 | -1.08 | -0.406 | 4.91 | -6.87 | 11.7 | 27 | 4.23 | 12.8 | -7.6
11 | CN1C(=O)C(c2ccccc2)CC12CCN(CCOCCO)CC2 (configuration not stated) | 1.44 | 10.7 | -6.48 | 0.314 | -9.64 | 3.12 | 19.2 | 15.2 | 3.83 | -8.64 | -5.07
12 | Cc1nc(C2CCCN(C(=O)c3cccc(S(C)(=O)=O)c3)C2)no1 (configuration not stated) | -1.36 | -1.27 | 5.98 | 4.04 | -1.95 | 7.96 | 12.3 | -20.9 | 0 | 0 | 3.1
13 | CN(C(=O)NCCCN1CCCC1)C1CCN(c2ccccc2)C1=O (configuration not stated) | 5.28 | 15.8 | 2.15 | -4.7 | -7.71 | 0.766 | 20.9 | 24.5 | 4.41 | 12.2 | -10.3
14 | CCN(Cc1nc2c(cnn2C)c(=O)[nH]1)c1ccc(OC)c(OC)c1 | -2.86 | 24.1 | 14.9 | -0.321 | 0.513 | -2.8 | 23.3 | 27 | 9.38 | 20.2 | -22.5
15 | Cc1nc(C)n(C2CCCN(C(=O)c3csnn3)C2)n1 (configuration not stated) | -2.6 | 21.6 | -13 | -1.58 | -2.92 | -7.21 | 16.2 | 15.5 | 4.43 | 18.5 | -4.56
16 | CCOC(CC)C(=O)NCCC(=O)N1CCN(c2ccccn2)CC1 (configuration not stated) | -3.95 | 2.63 | 4.4 | 4.32 | 3.99 | -8.28 | 6.23 | -5.03 | 2.13 | 5.2 | 0.201
17 | CC(C)Oc1ccc(CSc2nnc(CN3CCCC3=O)o2)cc1 | -7.37 | -5.33 | -6.5 | 10 | 8.28 | 1.04 | 9.24 | 13.4 | 1.64 | 6.17 | -3.99
18 | COCc1cccc(NC(C)C(=O)N(C)Cc2cccc(F)c2)c1 (configuration not stated) | -7.47 | -2.7 | -1.66 | -7.46 | -3.23 | -0.744 | 6.44 | -12.8 | 1.07 | 1.24 | -5.78
19 | Cc1cccc(-c2nc(CN3CCCCC3Cn3cncn3)no2)c1 (configuration not stated) | -1.65 | -5.26 | 5.98 | 4.13 | 3.19 | 3.45 | 2.34 | -0.995 | 7.35 | 0 | 6.07
20 | Cc1cccc2c1cnn2CCCNC(=O)CCCC(=O)O | -1.56 | 5.2 | 4.98 | 7.89 | 4.42 | -112 | 0 | 2.46 | 4.3 | 16.1 | -2.54
21 | CSCCCNC(=O)Nc1cccc(-c2nccn2C)c1 | -3.41 | 6.94 | -0.0628 | 2.76 | -0.0972 | 1.32 | 16.8 | 10.7 | 1.05 | 2.56 | -2.41
22 | CC(=O)N1CCOC(c2cc(N3CC(O)C3)nc(C)n2)C1 (configuration not stated) | -3.22 | 5.33 | 11 | -2.94 | 0.394 | 2.1 | 11.2 | 0.425 | 5.32 | 16.7 | -2.41

— ChEMBL document CHEMBL3988442, “University of Dundee, Small-Polar-MMV Screening Library” (2021)
